# Results published in ChEMBL document CHEMBL4513216, “Probing the Open Global Health Chemical Diversity Library for Multistage-Active Starting Points for Next-Generation Antimalarials” (ACS Infect Dis, 2020).
# Among all 69,000 compounds or so, about 8,600 (12%) showed an effect of 50% or more. Many of the other results were omitted from the sample, so strong results are more common in it than they were.
# Test system: Plasmodium berghei
# Assay: Screen against P. berghei liver stage (PbLuc), transformed with Luciferase, at 10uM
# Type: functional, HepG2
# Conditions: tested at 10 uM
row,Compound,INHIBITION [%]
1,CC(C)N(C)Cc1nnc2n1CCCN(c1ncccn1)C2,29.5
2,Cc1cc(N2CCc3c(ncn3C)C2)n2nc(C(F)(F)F)nc2n1,20
3,CN(Cc1ccco1)[C@@H]1CN(CC2CCOCC2)[C@@H]2CCCO[C@H]12,33.4
4,Cc1nccnc1N1CC[C@@H](NC(=O)c2cnccn2)[C@H](O)C1,-3.19
5,CO[C@@H]1CCN(c2nnc(C)s2)C[C@@H]1Cc1ccccc1,37.8
6,COCCN1CCO[C@H]2CN(C(=O)c3ccncc3F)C[C@H]21,-52.3
7,Cc1cc(NC(=O)N2CCN(c3cccs3)CC2)ccc1C(N)=O,41
8,OC(CN1CCN(Cc2ccc(F)c(F)c2)CC1)C1CC1 (stereo unspecified),-48.4
9,CC(=O)Nc1nc(C2CCN(C(=O)c3cccnc3)CC2)cs1,60.8
10,Nc1nnc(SCC(=O)NCC(O)c2ccccc2)s1 (stereo unspecified),-17.2
11,Cc1oncc1C(=O)NCc1cc(=O)n2c(n1)CN(C(C)C)CCC2,35.4
12,Cc1nc(C)n(CC2CCCN(CC(=O)Nc3cccnc3)C2)n1 (stereo unspecified),57.2
13,Cc1nn(C)cc1S(=O)(=O)N(C)[C@@H]1CCC[C@@H](n2ccnc2)[C@@H]1O,23
14,COc1ccc(OC)c(C(O)CN2CCN(c3cccc(C)c3)CC2)c1 (stereo unspecified),34.5
15,CCOC(=O)C1(Cc2cccc(OC)c2)CCCN(Cc2ncc[nH]2)C1 (stereo unspecified),41.2
16,CC(Cn1cccn1)NC(=O)N1CCN(Cc2cccnc2)CC1 (stereo unspecified),74.6
17,OC(CN(Cc1ccccc1)Cc1cscn1)c1cccs1 (stereo unspecified),9.72
18,c1c(CN2CCCCC2)nc2n1CCNC2,-46.4
19,O=C(CN1C=Nc2ccccc2S1(=O)=O)NCCCc1ccccc1,55.2
20,CC(OCC1CC1)C(=O)N1CCCN(Cc2nccn2C(C)C)CC1 (stereo unspecified),46.2
21,Cc1csc(CN2CCC[C@]3(C[C@@H](Oc4ccccn4)CO3)C2)n1,64.4
22,Cc1ccc(C(=O)N2CCCCC2CNC(N)=O)cc1F (stereo unspecified),44.3

row,Compound,INHIBITION [%]
1,CCN1CCOCC12CCN(C(=O)Cc1ccccc1)CC2,28.7
2,O=C(Nc1nncs1)C1CSCN1C(=O)C1CCCC1 (stereo unspecified),20.5
3,CC(=O)N1CCCN(C(=O)NCCOc2ccc3c(c2)OCO3)CC1,-31.8
4,CC(=O)N(C)Cc1cncc(C2CCCN2C2CCOCC2)n1 (stereo unspecified),15.925
5,Cc1noc(C)c1CN1CCN(CC2CC2)c2ncccc2C1,47.2
6,CCN1C(=O)CCC12CCC(NC(=O)c1cc(C)on1)CC2 (stereo unspecified),-45.5
7,Cc1noc(NS(=O)(=O)c2ccc(Cl)s2)c1C,44.7
8,Fc1ccc(C2(CNC3=NCCCN3)CCC2)cc1,-20.3
9,COc1cc(Cl)c(NC(=O)c2cc3c([nH]c2=O)CCCC3=O)cc1OC,43.6
10,c1csc(CN2CC[C@H]3O[C@@H](COCC4CC4)CC[C@H]32)c1,73
11,O=C(c1cc(-n2cnnn2)ccc1Cl)N1CCOCC1,30.8
12,CC(c1nc(C2CC2)no1)N1CCN(CCCN2CCCC2=O)CC1 (stereo unspecified),-2.53
13,CN(C(=O)c1ccccc1F)[C@@H]1CC[C@@H](O)[C@@H]1O,34.1
14,C[C@H]1CN(C(=O)c2ccc[nH]2)C[C@@]12CCN(c1ccsc1)C2=O,18.3
15,Cc1nnnn1CCC(=O)N1CCC2(CCC(=O)N(CC3CC3)C2)CC1,8.38
16,CC[C@@H](CO)NC(=O)c1coc(COc2ccc3sc(C)nc3c2)n1,41.5
17,CCOc1ccccc1CC(=O)N1C[C@@H](C(=O)O)[C@H](c2ccncc2)C1,-5.32
18,CN(Cc1nc(C(F)(F)F)cs1)C(=O)CCc1cccnc1,-7.53
19,O=C(CCC1CCCC1)N1CCCC(c2ncc3c(n2)CCNC3)C1 (stereo unspecified),58.1
20,Cn1ccc(C(=O)NC2CCC23CCN(Cc2cccnc2)CC3)c1 (stereo unspecified),23.5
21,Cc1cccc(CN2CC3(CCN(Cc4ccco4)CC3)OCC2=O)n1,-16.2
22,CO[C@@H]1CN(c2ccccc2)S(=O)(=O)[C@@]12CCN(Cc1cncs1)C2,41.9

row,Compound,INHIBITION [%]
1,CN(C)C(=O)C1CN(Cc2ccccc2)CCN(S(C)(=O)=O)C1 (stereo unspecified),32.4
2,CN(C(=O)c1ccccc1Cl)C1CCN(c2ccccn2)CC1,28.6
3,Cc1c(C(=O)N2CCOCC2)nnn1-c1ccc2ncccc2c1,-29.7
4,Cc1ccccc1CN(CCN(C)C)Cc1ccc(O)c(C(=O)O)c1,29.2
5,Cc1ccc(NC(=O)NCCc2ccncc2C)c(N(C)C)n1,-0.554
6,O=C(c1ccoc1)N1CCC2(CCCN(c3ncc(F)cn3)C2)C1 (stereo unspecified),53
7,CC(NC(=O)N(C)CCCOc1ccccc1)c1nncn1C (stereo unspecified),0.914
8,CC(Cc1ccccc1F)C(=O)Nc1ccc(OCCC(N)=O)cc1 (stereo unspecified),-8.92
9,Cc1oc(-c2ccccc2)nc1CN1CCC(c2ccnn2C)CC1,69.7
10,N[C@H]1CN(C(=O)CCCc2ccc(F)cc2)C[C@@H]1C1CC1,25.1
11,N#Cc1cn[nH]c1NCc1cc(I)cc(I)c1O,19.7
12,CCOCCN1CCN(CCCS(C)(=O)=O)CC1C (stereo unspecified),-52.5
13,COc1ccccc1C1(CNc2snc(Cl)c2C#N)CCOCC1,53.4
14,CC(=O)N1CCC2(CCN(CC3CCOC3)C2)CC1 (stereo unspecified),42.1
15,CC(C)CS(=O)(=O)N1C[C@@H]2C[C@H](C(=O)N3CCOCC3)[C@H](C1)O2,83.2
16,Cc1ccc(S(=O)(=O)NC(=O)CCC2CCCO2)cc1 (stereo unspecified),-7.35
17,CN(C)C(=O)Cn1c2c(ccc1=O)CCN(Cc1cnn(C)c1)CC2,52.4
18,COCCC(=O)N1CC2(CCN(Cc3cccc(Cl)c3)CC2)C1,15.9
19,CN(Cc1cccc(F)c1)C(=O)CN1CCCC(Cn2cncn2)C1 (stereo unspecified),75.2
20,COc1cccc(CNc2nc(O)cc(C3CC(=O)N(C)C3)n2)c1 (stereo unspecified),17.1
21,CC(C)N(C)Cc1ncn2c1CN(S(=O)(=O)c1cccs1)CCC2,38.5
22,Cc1ccc(NC2CCN(C(=O)c3cccnc3O)CC2)nn1,16.8

row,Compound,INHIBITION [%]
1,c1ccc(-c2noc(CN3CCC(c4ccn[nH]4)CC3)n2)cc1,35.1
2,Cc1noc(C(C)C)c1C(=O)NCCCN1CCNCC1,-18
3,CS(=O)(=O)N1C[C@H]2CC[C@@H](C1)N(Cc1cscn1)C2=O,13.5
4,COC(=O)c1ccc(NC(C)c2ccc3c(c2)CCC(=O)N3)nn1 (stereo unspecified),19.7
5,O=c1ccc2c(n1Cc1cccnc1)CCN(CC1CCOC1)CC2 (stereo unspecified),-5.63
6,COc1ccc2c(c1)CN(CC(=O)NC1CCCC1)CC2,-2.48
7,CCc1cccc2cc(CN)c(=O)[nH]c12,10.365
8,COc1ccc(C(=O)NCCCNc2ncccn2)c(OC)c1,30.8
9,Cc1nc(C2CCCN(C(=O)c3cc(Cl)c[nH]3)C2)sc1C (stereo unspecified),40.9
10,Cc1nn(C)c2c(N3CCN(C(=O)C(C)C)CC3)ncnc12,10.1
11,c1cnc(-c2nc(CN3CCN(CC4CC4)CC3)cs2)nc1,77.85
12,CN(C)C(=O)CCC[S+]([O-])Cc1ccc(F)c(F)c1 (stereo unspecified),31.5
13,CN(C)[C@@H]1CN(Cc2ccccn2)C[C@H]1c1cn(C)c2ccccc12,13.55
14,COc1ccc(CCCN(C)C(=O)c2cc(Cl)c[nH]2)cc1OC,16.6
15,Cn1cc(CC(=O)N2CCCC(c3cc(C(F)(F)F)[nH]n3)C2)cn1 (stereo unspecified),7.97
16,CC(C)c1nccn1Cc1cc(C(=O)NCC(C)n2ccnc2)n[nH]1 (stereo unspecified),26
17,COCC1CC2(CCN(CC3CC3)CC2)CN1c1ncccn1 (stereo unspecified),18.2
18,CCN(Cc1cccc2c1OCCO2)C(=O)NC(C)(C)C,51.1
19,CCNc1cc2c(nn1)CCN(C(=O)c1cc(C)no1)C2,40
20,Cc1cc(N2CCCC(O)(CN(C)C)C2)c2cc3c(cc2n1)OCO3 (stereo unspecified),11.6
21,CS(=O)(=O)Cc1cc(Cl)c2c(c1)OCCCO2,50.1
22,c1cnc(C2CCCN2c2cnccn2)cn1 (stereo unspecified),42.4

row,Compound,INHIBITION [%]
1,Cc1ccncc1-n1cc(CCO)cn1,0.546
2,O=C(c1c(O)cnc2ccccc12)N1CCN(CC(F)F)CC1,-32.1
3,CCS(=O)(=O)N1CCN(C(=O)C(C)C)CC2(CC(=O)N(C)C2)C1 (stereo unspecified),45.8
4,O=C(c1ccnnc1)N1C[C@@H]2CN(c3ncccn3)C[C@@H]2C1,21.7
5,COC[C@@H]1CCC[C@@]12CN(C(=O)C1CCOCC1)CCO2,33.1
6,Cn1cc(CNC2CCS(=O)(=O)C2)c(-c2cc3ccccc3o2)n1 (stereo unspecified),35
7,COCCN1CC(C(=O)NCc2cccnc2-n2cccn2)CC1=O (stereo unspecified),-29.8
8,COc1ccc(OC)c(C2CCN(C3CCN(C(C)=O)CC3)C2)c1 (stereo unspecified),27.7
9,CC(C)(C)CN(CCC#N)C(=O)c1cccc(CN2CCCC2)c1,-38.2
10,CC(C)(C)OC(=O)N1CCC(C(=O)NCc2cc3ccccc3[nH]2)C1 (stereo unspecified),-8.4
11,Cc1cccc(CNC2(CCO)CCOCC2)c1C,27.3
12,COc1ccc(-c2noc(C(CC(C)C)N3CCCCC3=O)n2)cn1 (stereo unspecified),51.7
13,CC(C)CC(=O)N1CCc2nc(N3CCOCC3)nc(NC(C)C)c2C1,52.9
14,CN(C)S(=O)(=O)N1C[C@@H]2C[C@H](C(=O)Nc3ccccc3)[C@H](C1)O2,-22.5
15,Cc1ccc(C(=O)N2CCCC(Cn3cc(C(C)(C)N)nn3)C2)s1 (stereo unspecified),64
16,CNC(=O)c1cc(C)n(-c2cccc(OC)c2)c1C,-3.2
17,COc1cccnc1NC(=O)c1ccc(COCC(F)(F)F)cc1,62.4
18,O=C(c1ccnnc1)N1CCN(Cc2ccncc2)c2ncccc2C1,23.3
